# Several values for one entry are separate records, joined by “and”; a condition that tells them apart may be missing. Identical values can stand only once. Inconclusive results are not listed. A call without a number means that no potency is given here. Activity calls are given as the source filed them. Unless noted, calls follow the shape of the full dose curve.
# What was measured:
# [1] = biological target: Bile acid receptor (Homo sapiens) (UniProt Q96RI1); assay: qHTS assay for small molecule antagonists of farnesoid X receptor signaling (AID 588526)
# Chain of Bile acid receptor (Homo sapiens) (Q96RI1 whole entry, looked up): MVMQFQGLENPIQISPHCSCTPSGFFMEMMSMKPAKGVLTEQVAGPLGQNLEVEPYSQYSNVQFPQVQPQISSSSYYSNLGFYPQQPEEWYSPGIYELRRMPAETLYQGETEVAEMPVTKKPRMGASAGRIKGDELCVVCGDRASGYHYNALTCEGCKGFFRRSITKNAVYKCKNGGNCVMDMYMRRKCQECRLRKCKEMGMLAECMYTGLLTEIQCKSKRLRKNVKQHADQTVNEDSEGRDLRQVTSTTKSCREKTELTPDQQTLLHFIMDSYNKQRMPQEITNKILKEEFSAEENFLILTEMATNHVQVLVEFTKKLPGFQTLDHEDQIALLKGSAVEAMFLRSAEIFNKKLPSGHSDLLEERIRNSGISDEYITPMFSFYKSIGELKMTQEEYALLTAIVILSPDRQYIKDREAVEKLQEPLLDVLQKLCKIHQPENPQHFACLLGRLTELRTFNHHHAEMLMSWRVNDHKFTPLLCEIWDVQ
# Outline: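 Antagonist mode: titrated compounds tested against chenodeoxycholic acid stimulation (normalized to 50 uM CDCA and DMSO) in GeneBLAzer HEK293T cells for 16 h. Beta-lactamase read by CCF4 fluorescence; IC50 from Hill fits.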
# [2] = biological target: Glucocorticoid receptor (Homo sapiens) (UniProt P04150); assay: qHTS assay for small molecule agonists of glucocorticoid receptor signaling (AID 588532; active = well fitted curve in the direction sought with a large enough effect in the signal ratio, with a control signal flat; the % refers to the signal ratio); conditions: HeLa MMTV-bla, beta-lactamase ratio, agonist, 18 h; stronger effect = higher value; percent of dexamethasone control, DMSO zero
# Chain of Glucocorticoid receptor (Homo sapiens) (P04150 whole entry, looked up): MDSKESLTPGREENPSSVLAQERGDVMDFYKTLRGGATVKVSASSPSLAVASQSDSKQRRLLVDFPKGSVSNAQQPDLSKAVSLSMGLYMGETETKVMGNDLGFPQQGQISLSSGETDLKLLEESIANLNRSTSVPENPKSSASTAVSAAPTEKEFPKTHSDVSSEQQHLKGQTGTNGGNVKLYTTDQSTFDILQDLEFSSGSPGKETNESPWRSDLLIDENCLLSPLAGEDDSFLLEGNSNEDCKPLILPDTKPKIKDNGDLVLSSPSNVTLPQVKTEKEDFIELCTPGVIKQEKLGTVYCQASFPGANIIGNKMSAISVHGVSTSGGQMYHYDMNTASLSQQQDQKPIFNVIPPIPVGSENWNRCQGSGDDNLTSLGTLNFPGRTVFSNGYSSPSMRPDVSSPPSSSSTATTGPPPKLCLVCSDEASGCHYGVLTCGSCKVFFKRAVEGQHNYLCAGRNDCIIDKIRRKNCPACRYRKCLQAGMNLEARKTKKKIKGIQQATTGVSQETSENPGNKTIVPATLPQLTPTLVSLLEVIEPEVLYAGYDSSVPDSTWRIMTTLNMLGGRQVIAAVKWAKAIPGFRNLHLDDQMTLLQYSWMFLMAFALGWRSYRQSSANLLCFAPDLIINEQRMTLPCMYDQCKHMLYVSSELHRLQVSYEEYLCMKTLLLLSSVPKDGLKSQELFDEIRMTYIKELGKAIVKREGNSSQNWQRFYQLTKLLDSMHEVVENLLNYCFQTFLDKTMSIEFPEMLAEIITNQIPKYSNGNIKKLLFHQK
# Outline: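 MMTV-bla HeLa beta-lactamase reporter cells in 1% charcoal/dextran FBS medium, compounds up to 92 uM for 18 h at 37 C, CCF4 readout; normalized to 0.1 uM dexamethasone (100%), EC50 and efficacy from Hill fits.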
# [3] = qHTS assay for small molecule antagonists of peroxisome proliferator-activated receptor delta signaling (AID 588535; active = well fitted inhibition curve with a large enough effect in the signal ratio, with a control signal flat, not every such curve was filed as active; the % refers to the signal ratio;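 as to max response: cells co-treated with a PPAR-delta agonist as stimulator during compound exposure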); conditions: HEK293T PPARd-UAS-bla, beta-lactamase FRET ratio, 18 h; 460 nm channel
# Outline: (§1)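 Fluorescence from CCF4-loaded GeneBLAzer PPAR-delta-UAS-bla HEK293T cells (2 hrs RT loading) quantified reporter inhibition after an 18 hr, 37 C compound exposure across a titration.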
# [4] = biological target: Peroxisome proliferator-activated receptor delta (Homo sapiens) (UniProt Q03181); assay: as above
# Chain of Peroxisome proliferator-activated receptor delta (Homo sapiens) (Q03181 whole entry, looked up): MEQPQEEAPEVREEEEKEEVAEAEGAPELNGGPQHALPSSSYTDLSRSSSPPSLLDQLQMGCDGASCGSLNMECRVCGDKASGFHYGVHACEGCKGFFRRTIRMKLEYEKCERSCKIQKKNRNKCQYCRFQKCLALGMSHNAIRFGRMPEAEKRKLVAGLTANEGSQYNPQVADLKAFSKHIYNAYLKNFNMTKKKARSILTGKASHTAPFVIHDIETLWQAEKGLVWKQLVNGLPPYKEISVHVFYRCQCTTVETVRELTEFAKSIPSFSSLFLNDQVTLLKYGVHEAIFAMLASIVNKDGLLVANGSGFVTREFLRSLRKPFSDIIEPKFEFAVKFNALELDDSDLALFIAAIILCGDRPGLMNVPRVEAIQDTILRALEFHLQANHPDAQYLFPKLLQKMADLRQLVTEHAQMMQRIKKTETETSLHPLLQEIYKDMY
# Outline: as §1
# [5] = biological target: Peroxisome proliferator-activated receptor gamma (Homo sapiens) (UniProt P37231); assay: qHTS assay for small molecule agonists of peroxisome proliferator-activated receptor gamma signaling (AID 588536; active = well fitted curve in the direction sought with a large enough effect in the signal ratio, with a control signal flat, not every such curve was filed as active; the % refers to the signal ratio)
# Chain of Peroxisome proliferator-activated receptor gamma (Homo sapiens) (P37231 whole entry, looked up): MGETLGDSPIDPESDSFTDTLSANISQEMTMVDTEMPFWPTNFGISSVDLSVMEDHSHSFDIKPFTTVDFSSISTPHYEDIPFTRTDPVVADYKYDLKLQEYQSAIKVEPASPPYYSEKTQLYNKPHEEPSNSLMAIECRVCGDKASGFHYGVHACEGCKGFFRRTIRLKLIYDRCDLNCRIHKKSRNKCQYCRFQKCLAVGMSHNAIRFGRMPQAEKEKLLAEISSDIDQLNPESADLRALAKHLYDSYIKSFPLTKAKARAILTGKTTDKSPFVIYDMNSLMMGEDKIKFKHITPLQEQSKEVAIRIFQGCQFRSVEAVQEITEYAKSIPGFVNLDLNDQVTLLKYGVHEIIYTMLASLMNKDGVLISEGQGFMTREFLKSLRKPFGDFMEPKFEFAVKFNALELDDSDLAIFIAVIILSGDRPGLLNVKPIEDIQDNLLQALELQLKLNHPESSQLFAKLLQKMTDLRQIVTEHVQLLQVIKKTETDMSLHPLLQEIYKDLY
# Outline: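 Compound treatment: 16 h, 37 C, HEK293 GeneBLAzer cells. Detection: CCF4, 2 h RT. Values: Hill-fit EC50, efficacy as % of 2 uM rosiglitazone.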
# [6] = biological target: Peroxisome proliferator-activated receptor gamma (Homo sapiens) (UniProt P37231); assay: qHTS assay for small molecule antagonists of peroxisome proliferator-activated receptor gamma signaling (AID 588537; active = well fitted inhibition curve with a large enough effect in the signal ratio, with a control signal flat, not every such curve was filed as active; the % refers to the signal ratio;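 also: reporter cells co-stimulated with 50 nM rosiglitazone agonist during compound treatment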)
# Outline: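 Fluorescence at 460 and 530 nm (405 nm excitation) reported beta-lactamase cleavage of CCF4 after 2 h room-temperature loading. HEK293 reporter cells in 1% charcoal/dextran-treated FBS had received compound and rosiglitazone for 16 h.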
# [7] = biological target: Vitamin D3 receptor (Homo sapiens) (UniProt P11473); assay: qHTS assay for small molecule antagonists of vitamin D receptor signaling (AID 588541);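 also: receptor activated by calcitriol during compound treatment; series mostly up to about 77 µM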
# Chain of Vitamin D3 receptor (Homo sapiens) (P11473 whole entry, looked up): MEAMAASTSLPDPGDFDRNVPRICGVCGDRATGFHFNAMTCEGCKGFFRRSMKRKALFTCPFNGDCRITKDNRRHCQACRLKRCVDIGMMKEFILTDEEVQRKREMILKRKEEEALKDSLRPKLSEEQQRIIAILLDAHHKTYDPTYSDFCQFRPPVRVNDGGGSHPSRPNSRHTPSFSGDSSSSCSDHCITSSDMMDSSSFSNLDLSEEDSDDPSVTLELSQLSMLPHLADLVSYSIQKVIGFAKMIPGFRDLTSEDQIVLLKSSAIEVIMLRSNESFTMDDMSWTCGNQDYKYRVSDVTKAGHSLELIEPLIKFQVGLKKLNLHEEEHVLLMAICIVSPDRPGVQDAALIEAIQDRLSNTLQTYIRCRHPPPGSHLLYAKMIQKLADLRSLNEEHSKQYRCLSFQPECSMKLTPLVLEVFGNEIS
# Outline: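 VDR-UAS-bla HEK293T cells in 2% charcoal-stripped FBS were stimulated with 1-alpha,25-dihydroxyvitamin D3 (3 nM final) plus compound for 16 h at 37 C. The beta-lactamase CCF4 readout was normalized to 50 nM agonist and DMSO, and Hill fits gave IC50.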
# [8] = biological target: Vitamin D3 receptor (Homo sapiens) (UniProt P11473); assay: qHTS assay for small molecule agonists of vitamin D receptor signaling (AID 588543)
# Outline: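 β-lactamase reporter, VDR-UAS-bla HEK293T, agonist mode. Cells plated 5 h at 37 °C, compound titration 16 h at 37 °C, CCF4 dye 2 h RT, ratio 460/530 nm. Hill fit → EC50, efficacy vs 50 nM 1α,25-(OH)2D3.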
# [9] = biological target: Glucocorticoid receptor (Homo sapiens) (UniProt P04150); assay: qHTS assay for small molecule antagonists of glucocorticoid receptor signaling (AID 588533; active = well fitted inhibition curve with a large enough effect in the signal ratio, with a control signal flat, not every such curve was filed as active; the % refers to the signal ratio)
# Outline: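 Antagonist-mode qHTS: compound titrations added to GRE-bla HeLa cells, then dexamethasone 2 nM final; 18 h, 37 C. CCF4 FRET fluorescence normalized to dexamethasone and DMSO; IC50 from Hill fit.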
Compound,outcome [1],activation [2],max response [3],Potency [4],outcome [5],outcome [6],outcome [7],outcome [8],outcome [9]
C=C(C)C1CC=C(C)C(OC(C)=O)C1 (configuration not stated),inactive,3.07% (inactive),6.72%,inactive,inactive,inactive,inactive,inactive,
Cc1ccc(C)c(O)c1,inactive,4.8% (inactive),7.19%,inactive,inactive,,inactive,inactive,
Cc1ccc2oc(=O)ccc2c1,inactive,-1.61% (inactive),1.44% and 30.5%,inactive,inactive,inactive,inactive,inactive,
CC(=O)OC(C)C,inactive,,-28.9%,,inactive,,inactive,inactive,inactive
O=C1OC(=O)c2c(Cl)c(Cl)c(Cl)c(Cl)c21,inactive,,-11.3%,inactive,inactive,,,,
CCC(C)(C)C,inactive,-3.95% (inactive),,,inactive,,,inactive,inactive
Nc1nc2ccccc2[nH]1,inactive,0.673% (inactive),,,inactive,inactive,inactive,inactive,inactive
O=CNc1ccccc1,inactive,,,,inactive,inactive,inactive,inactive,inactive
COc1cccc(N)c1,inactive,1.73% (inactive),,,,,inactive,inactive,inactive
CCC(=O)/C=C/C1C(C)=CCCC1(C)C (configuration not stated),inactive,-2.65% (inactive),2.01%,inactive,inactive,inactive,inactive,inactive,
Nc1c(Cl)cc(Cl)cc1Cl,inactive,,1.78%,,inactive,inactive,inactive,inactive,inactive
Cc1ccc(C)o1,inactive,,-8.16%,inactive,inactive,,inactive,inactive,inactive
C1CCOC1,inactive,0.528% (inactive),,,inactive,,inactive,inactive,inactive
Nc1cccc(C(F)(F)F)c1,inactive,,14.1% and 46.7%,inactive,inactive,,,,
Cc1nc2ccc(Cl)cc2[nH]1,inactive,,,,inactive,inactive,inactive,inactive,inactive
O=C(O)c1ccc(CO)o1,inactive,-2.95% (inactive),,,inactive,,inactive,inactive,
O=C1C=CCCC1,inactive,,-11%,inactive,inactive,,,,

Compound,outcome [1],activation [2],max response [3],Potency [4],outcome [5],outcome [6],outcome [7],outcome [8],outcome [9]
Clc1ccc(Cl)c(Cl)c1Cl,inactive,,9.65% and -40.7%,,inactive,inactive,inactive,inactive,inactive
C=Cc1ccc(C=C)cc1,inactive,,-5.46%,inactive,inactive,,inactive,inactive,inactive
CCC1CO1 (configuration not stated),inactive,-3% (inactive),-69.5%,inactive,inactive,inactive,,inactive,
CSCCC=O,inactive,,-13.1%,inactive,inactive,,,inactive,inactive
O=C(Cl)c1cccc([N+](=O)[O-])c1,inactive,,33.5%,inactive,inactive,,inactive,inactive,inactive
CCCCC=O,inactive,-0.364% (inactive),,,,,inactive,inactive,
Nc1cc(Cl)c([N+](=O)[O-])cc1O,inactive,-1.56% (inactive),,,,,inactive,inactive,inactive
FC(F)(F)c1ccccc1Cl,inactive,6.11% (inactive),25.6%,inactive,inactive,inactive,inactive,inactive,
CNC(=O)c1ccccc1,inactive,-1.59% (inactive),1.71%,inactive,inactive,inactive,,inactive,
C=CCCCCCC,inactive,7.84% (inactive),,,inactive,inactive,,inactive,inactive
CCOCCO,inactive,,,,inactive,,inactive,inactive,inactive
CCOCCOCC,inactive,,-23%,inactive,inactive,inactive,inactive,inactive,inactive
CCCCCO,inactive,4.01% (inactive),-5.82%,,,,,inactive,
CN(C)CCCCl,inactive,13.4% (inactive),,,,,inactive,inactive,inactive
NC(N)=S,inactive,1.8% (inactive),,,inactive,inactive,inactive,inactive,inactive
COc1ccccc1[N+](=O)[O-],inactive,,,,,,inactive,inactive,
Oc1c(Cl)ccc(Cl)c1Cl,inactive,,,,,,inactive,inactive,
